Results: PubChem BioAssay (NCATS)
Several values for one entry are separate records, joined by “and”; a condition that tells them apart may be missing. Identical values can stand only once. Results filed as inconclusive are left out. A call without a number means that no potency is given here. Activity calls are given as the source filed them. Unless noted, calls come from the whole dose curve; as a rule, active = well fitted curve in the direction sought with a large enough effect; inconclusive = small, poorly fitted or top-dose-only effect, or another doubt; inactive = no such curve, though single readings can be large; an effect the other way counts as inactive or inconclusive.

What was measured:
[1] = Quantitative high throughput screen for delayed death inhibitors of the malarial parasite plastid, 48 hour incubation (AID 488752); note: nearly all actives have a fitted effect of over 65% in size; note: potency is the fitted concentration of half-maximal effect
Procedure, shortened: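 Readout is firefly luciferase luminescence from a reporter integrated into the parasite genome, with lower signal taken as inhibited growth. Infected red cells (0.1% parasitemia, 2% hematocrit final) are cultured with compound for one 48 h cycle at 37 C.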

[2] = target: Thioredoxin reductase 1, cytoplasmic (Rattus norvegicus) (UniProt O89049); experiment: qHTS Assay for Substrates of Mammalian Selenoprotein Thioredoxin Reductase 1 (TrxR1) (AID 488772);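 note: NADPH fluorescence in the first read after selenite addition and not the 8 min delta; series mostly up to about 57 µM; a drop in NADPH fluorescence below the no-compound background marks a TrxR1 substrate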
Chain of Thioredoxin reductase 1, cytoplasmic (Rattus norvegicus) (O89049 whole entry, looked up): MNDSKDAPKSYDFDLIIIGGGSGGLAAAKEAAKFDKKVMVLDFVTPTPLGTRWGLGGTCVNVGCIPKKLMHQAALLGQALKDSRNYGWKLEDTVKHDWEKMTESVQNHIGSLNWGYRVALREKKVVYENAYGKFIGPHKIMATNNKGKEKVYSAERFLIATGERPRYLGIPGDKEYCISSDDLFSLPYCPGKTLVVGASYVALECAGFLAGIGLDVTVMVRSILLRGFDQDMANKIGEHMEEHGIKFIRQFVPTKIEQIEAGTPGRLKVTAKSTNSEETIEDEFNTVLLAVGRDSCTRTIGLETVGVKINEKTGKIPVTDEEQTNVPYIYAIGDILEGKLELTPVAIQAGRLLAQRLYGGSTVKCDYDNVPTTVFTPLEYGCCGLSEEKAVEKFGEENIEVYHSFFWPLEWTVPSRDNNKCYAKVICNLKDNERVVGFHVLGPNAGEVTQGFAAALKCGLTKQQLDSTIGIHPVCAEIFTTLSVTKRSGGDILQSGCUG
Procedure, shortened: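 Quantitative HTS in Tris-HCl buffer at pH 7.5 with EDTA and Tween-20, using rat TrxR1, 400 uM NADPH and 400 uM selenite (final). A fall in initial NADPH fluorescence relative to background marked substrate behaviour.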

[3] = target: Thioredoxin reductase 1, cytoplasmic (Rattus norvegicus) (UniProt O89049); experiment: qHTS Assay for Inhibitors of Mammalian Selenoprotein Thioredoxin Reductase 1 (TrxR1) (AID 488773); details: Potency: inhibition;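 note: drop in NADPH fluorescence over an 8 min run after selenite addition; series mostly up to about 57 µM; nearly all actives have a fitted effect of over 40% in size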
Procedure, shortened: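 Steps: enzyme (90 nM) plus NADPH (400 uM final), 5 min at ~22 deg C; compound added, 15 min; selenite (400 uM final) added; fluorescence followed for 8 min. Concentration-response curves derived from the normalized delta values.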

[4] = target: Flap endonuclease 1 (Homo sapiens) (UniProt P39748); experiment: qHTS Validation Assay for the Inhibitors of Human Flap endonuclease 1 (FEN1) (AID 488816); note: potency is the fitted concentration of half-maximal effect
Procedure, shortened: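 Readings taken at 0 and 15 min after starting the reaction with 50 nM (final) substrate supplied the signal. Compounds had first sat with 10 nM FEN1 reagent for 15 min at room temperature. Values come from Hill-equation concentration-response fits.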

[5] = target: M-phase phosphoprotein 8 (Homo sapiens) (UniProt Q99549); experiment: qHTS Validation Assay for Inhibitors for MPP8 Chromodomain Interactions with Methylated Histone Tails (AID 488949); note: nearly all actives have a fitted effect of over 55% in size; note: potency is the fitted concentration of half-maximal effect
Chain of M-phase phosphoprotein 8 (Homo sapiens) (Q99549 whole entry, looked up): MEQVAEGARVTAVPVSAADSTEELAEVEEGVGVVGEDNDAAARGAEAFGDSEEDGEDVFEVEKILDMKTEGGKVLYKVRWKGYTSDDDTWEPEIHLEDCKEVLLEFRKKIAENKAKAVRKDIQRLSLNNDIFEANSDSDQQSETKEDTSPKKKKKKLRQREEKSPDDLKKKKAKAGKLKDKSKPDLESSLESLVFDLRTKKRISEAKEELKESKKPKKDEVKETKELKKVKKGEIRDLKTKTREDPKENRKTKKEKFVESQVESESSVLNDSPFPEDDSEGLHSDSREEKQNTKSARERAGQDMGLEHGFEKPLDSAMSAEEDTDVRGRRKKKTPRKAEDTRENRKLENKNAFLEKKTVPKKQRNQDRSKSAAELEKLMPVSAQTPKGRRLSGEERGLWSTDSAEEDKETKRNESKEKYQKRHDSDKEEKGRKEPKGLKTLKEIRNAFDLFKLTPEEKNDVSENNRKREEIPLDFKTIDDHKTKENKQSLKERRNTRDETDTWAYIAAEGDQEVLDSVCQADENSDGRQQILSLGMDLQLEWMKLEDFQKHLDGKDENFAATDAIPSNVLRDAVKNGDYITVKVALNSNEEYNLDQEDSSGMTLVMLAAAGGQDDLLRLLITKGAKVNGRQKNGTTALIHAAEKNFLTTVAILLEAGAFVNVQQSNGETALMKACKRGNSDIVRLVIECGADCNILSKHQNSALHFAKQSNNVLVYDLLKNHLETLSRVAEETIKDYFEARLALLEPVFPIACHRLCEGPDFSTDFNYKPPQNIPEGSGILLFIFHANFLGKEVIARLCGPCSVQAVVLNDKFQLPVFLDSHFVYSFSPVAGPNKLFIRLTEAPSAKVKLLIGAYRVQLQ
Procedure, shortened: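 MPP8 (50 nM) was pre-bound to 50 nM biotinylated H3(1-18)K9me3 peptide in PBS pH 7.4 with 0.01% Tween-20. Compounds were then added for 30 min at room temperature, and complex disruption was read by AlphaScreen with streptavidin donor and nickel-chelate acceptor beads.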

[6] = target: Chromobox protein homolog 1 (Homo sapiens) (UniProt P83916); experiment: qHTS Validation Assay for Inhibitors of HP1-beta Chromodomain Interactions with Methylated Histone Tails (AID 488953); note: nearly all actives have a fitted effect of over 50% in size; note: potency is the fitted concentration of half-maximal effect
Chain of Chromobox protein homolog 1 (Homo sapiens) (P83916 whole entry, looked up): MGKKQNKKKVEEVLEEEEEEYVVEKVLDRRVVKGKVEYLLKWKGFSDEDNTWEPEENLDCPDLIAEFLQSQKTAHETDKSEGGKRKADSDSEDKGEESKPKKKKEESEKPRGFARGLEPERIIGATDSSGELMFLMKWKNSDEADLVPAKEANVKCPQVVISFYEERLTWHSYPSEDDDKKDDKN
Procedure, shortened: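 50 nM HP1-beta + 50 nM biotin-H3(1-18)K9me3, PBS pH 7.4, 0.01% Tween-20, 30 min RT; compound added, 30 min RT; AlphaScreen beads 10 ug/mL final, 30 min dark; luminescence read.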

[7] = target: Transient receptor potential cation channel subfamily V member 1 (Homo sapiens) (UniProt Q8NER1); experiment: HTS Assay for Compounds that Act as Enhancers of the Vanilloid Receptor 1 (AID 488979)
Chain of Transient receptor potential cation channel subfamily V member 1 (Homo sapiens) (Q8NER1 whole entry, looked up): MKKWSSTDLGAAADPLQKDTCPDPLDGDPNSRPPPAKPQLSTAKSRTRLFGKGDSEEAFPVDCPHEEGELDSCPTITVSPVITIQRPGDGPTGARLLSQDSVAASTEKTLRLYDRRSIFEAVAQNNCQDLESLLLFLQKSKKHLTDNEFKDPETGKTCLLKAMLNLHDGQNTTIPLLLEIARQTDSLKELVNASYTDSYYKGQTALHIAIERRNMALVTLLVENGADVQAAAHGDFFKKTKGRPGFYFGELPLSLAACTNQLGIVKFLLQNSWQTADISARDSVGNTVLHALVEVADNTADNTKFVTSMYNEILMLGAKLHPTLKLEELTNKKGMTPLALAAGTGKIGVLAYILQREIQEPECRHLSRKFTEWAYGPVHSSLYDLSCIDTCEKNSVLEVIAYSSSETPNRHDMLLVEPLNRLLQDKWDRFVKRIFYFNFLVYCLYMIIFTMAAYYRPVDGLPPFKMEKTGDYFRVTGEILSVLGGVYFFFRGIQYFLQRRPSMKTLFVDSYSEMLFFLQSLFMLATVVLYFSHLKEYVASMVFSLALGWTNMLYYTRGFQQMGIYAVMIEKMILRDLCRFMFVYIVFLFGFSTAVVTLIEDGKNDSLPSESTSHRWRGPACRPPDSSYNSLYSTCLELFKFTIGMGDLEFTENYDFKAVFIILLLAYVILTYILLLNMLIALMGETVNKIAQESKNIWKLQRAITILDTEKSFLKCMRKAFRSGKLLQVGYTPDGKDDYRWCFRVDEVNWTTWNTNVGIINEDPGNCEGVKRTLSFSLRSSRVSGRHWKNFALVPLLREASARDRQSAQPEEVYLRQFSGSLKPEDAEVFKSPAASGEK
Procedure, shortened: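 Calcium influx kinetics via Fluo-8 (480/520 nm) in TRPV1-expressing cells, 2000/well cultured overnight at 35.5C. Compound-alone read 3 min (agonist phase), followed by EC20 capsaicin challenge for 2 min (enhancer phase).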

[8] = target: Thyrotropin receptor (Homo sapiens) (UniProt P16473); experiment: qHTS Assay for Antagonists of the Thyroid Stimulating Hormone Receptor (AID 488980); note: series mostly up to about 58 µM
Chain of Thyrotropin receptor (Homo sapiens) (P16473 whole entry, looked up): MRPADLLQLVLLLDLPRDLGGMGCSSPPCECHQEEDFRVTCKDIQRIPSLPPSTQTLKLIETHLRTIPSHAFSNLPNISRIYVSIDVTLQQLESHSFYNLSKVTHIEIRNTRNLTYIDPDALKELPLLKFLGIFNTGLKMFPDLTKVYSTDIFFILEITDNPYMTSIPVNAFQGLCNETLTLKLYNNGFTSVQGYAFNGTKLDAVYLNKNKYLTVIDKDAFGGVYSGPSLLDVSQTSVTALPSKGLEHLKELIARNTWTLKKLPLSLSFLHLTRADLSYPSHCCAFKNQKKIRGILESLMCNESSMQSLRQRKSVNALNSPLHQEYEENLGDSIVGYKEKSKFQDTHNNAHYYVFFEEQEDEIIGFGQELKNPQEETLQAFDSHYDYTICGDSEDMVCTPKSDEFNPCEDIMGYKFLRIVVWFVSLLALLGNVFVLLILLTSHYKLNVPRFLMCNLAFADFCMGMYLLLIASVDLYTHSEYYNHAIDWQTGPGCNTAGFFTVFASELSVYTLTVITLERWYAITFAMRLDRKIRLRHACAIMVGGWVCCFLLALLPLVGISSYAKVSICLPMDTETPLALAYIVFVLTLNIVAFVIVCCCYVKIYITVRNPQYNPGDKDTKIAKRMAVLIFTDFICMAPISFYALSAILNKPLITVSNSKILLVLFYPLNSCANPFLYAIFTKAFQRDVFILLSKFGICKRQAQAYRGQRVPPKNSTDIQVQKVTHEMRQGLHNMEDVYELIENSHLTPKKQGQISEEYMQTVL
Procedure, shortened: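 TSHR-transfected HEK293 cells (2000/well) in HEPES-buffered HBSS with 70 uM RO 20-1724 were stimulated with 4 nM TSH (EC80, final) in the presence of compound. cAMP was measured by HTRF competition after lysis and 30 min at RT.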

[9] = target: D(1A) dopamine receptor (Homo sapiens) (UniProt P21728); experiment: HTS Assay for Allosteric Agonists of the Human D1 Dopamine Receptor: Primary Screen for Agonists (AID 488981)
Chain of D(1A) dopamine receptor (Homo sapiens) (P21728 whole entry, looked up): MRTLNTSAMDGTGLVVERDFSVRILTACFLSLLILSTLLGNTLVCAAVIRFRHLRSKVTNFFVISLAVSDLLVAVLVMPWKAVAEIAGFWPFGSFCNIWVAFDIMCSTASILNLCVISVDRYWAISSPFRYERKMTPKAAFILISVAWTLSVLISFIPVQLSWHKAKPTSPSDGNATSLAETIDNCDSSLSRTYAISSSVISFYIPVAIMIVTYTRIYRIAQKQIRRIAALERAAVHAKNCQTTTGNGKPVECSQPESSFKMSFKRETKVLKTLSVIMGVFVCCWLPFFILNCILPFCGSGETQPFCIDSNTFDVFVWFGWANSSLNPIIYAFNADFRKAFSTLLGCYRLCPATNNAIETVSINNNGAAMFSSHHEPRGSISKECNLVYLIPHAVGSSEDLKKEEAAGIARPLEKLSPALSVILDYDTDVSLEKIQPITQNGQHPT
Procedure, shortened: (§1)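 Calcium flux in an inducible, force-coupled HEK293 Trex D1 line (overnight at 30 C): agonist mode is the 180 s kinetic read after compound; potentiator mode is the following 180 s read after dopamine at EC20.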

[10] = target: D(1A) dopamine receptor (Homo sapiens) (UniProt P21728); experiment: HTS Assay for Allosteric Agonists of the Human D1 Dopamine Receptor: Primary Screen for Potentiators (AID 488982)
Procedure, shortened: as §1

[11] = target: D(1A) dopamine receptor (Homo sapiens) (UniProt P21728); experiment: HTS Assay for Allosteric Agonists of the Human D1 Dopamine Receptor: Primary Screen for Antagonists (AID 488983);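 note: calcium flux response to an EC80 dopamine challenge measured with no-wash dye; nearly all actives have a fitted effect of over 65% in size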
Procedure, shortened: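 Cells are induced with tetracycline and incubated overnight at 30 C, then loaded with calcium dye for 30 to 90 minutes at room temperature. Compound addition is followed by a 180 s read, then an EC80 dopamine addition and another 180 s read.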

[12] = Validation screen for small molecules that induce genotoxicity in human embryonic kidney (HEK293T) cells expressing luciferase-tagged ELG1 (AID 493106)
Procedure, shortened: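 Luminescence from an ELG1-luciferase fusion serves as the read-out, rising when genetic stress elevates ELG1 protein. HEK293T reporter cells (2,000 per well) received 23 nL compound, incubated 16 hr at 37 °C, then ONE-Glo for 30 min at room temperature.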

[13] = target: Thyrotropin-releasing hormone receptor (Homo sapiens) (UniProt P34981); experiment: qHTS for Small Molecule Agonists and Allosteric Enhancers of Human TRH Receptor: Validation Screen for Agonists (AID 493127;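 active = calcium activation more than 3 SD above the typical response in the agonist read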;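 note: intracellular calcium rise by fluo-8 fluorescence before TRH EC20 addition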); details: TRH receptor agonist cell assay; at 2 µM; stronger effect = higher value
Chain of Thyrotropin-releasing hormone receptor (Homo sapiens) (P34981 whole entry, looked up): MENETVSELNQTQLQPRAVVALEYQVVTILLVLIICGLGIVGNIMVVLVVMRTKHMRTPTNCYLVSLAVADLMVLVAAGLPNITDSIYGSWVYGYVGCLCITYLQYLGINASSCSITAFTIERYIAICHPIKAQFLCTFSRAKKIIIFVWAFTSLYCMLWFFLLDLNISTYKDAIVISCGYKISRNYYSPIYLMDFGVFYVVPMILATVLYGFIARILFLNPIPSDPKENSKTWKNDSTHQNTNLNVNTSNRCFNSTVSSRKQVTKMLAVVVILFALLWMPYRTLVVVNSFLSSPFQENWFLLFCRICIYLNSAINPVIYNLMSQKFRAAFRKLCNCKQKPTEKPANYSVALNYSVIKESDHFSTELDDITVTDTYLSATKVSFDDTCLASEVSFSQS
Procedure, shortened: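 Cells 2000/well, 10% FCS, 18 h 33.5C/5% CO2 → fluo-8 Ca dye, RT 30 min–1.5 h → FDSS baseline 10 × 1 s → compound added → 230 cycles (1 s/cycle) agonist mode. TRH controls.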

[14] = Nrf2 qHTS screen for inhibitors: Validation (AID 493153; active = well fitted inhibition curve with a large enough effect in the main read-out, with a control signal flat, not every such curve was filed as active); details: Potency: luciferase luminescence; viability change: measured here: cytotoxicity max response
Procedure, shortened: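 Luminescence from an ARE-firefly luciferase reporter in A549 cells gives Nrf2 inhibition; an earlier CellTiter-Fluor fluorescent read flags cytotoxicity. Cells in 5% FBS OPTI-MEM received compound dilution series for 18-24 h at 37°C.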

[15] = qHTS for Inhibitors of Cell Surface uPA Generation: Validation Assay (AID 493164)
Procedure, shortened: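 RAW 264.7 cells (4000/well) were plated overnight, then exposed for 18 h at 37 C, 5% CO2 to compounds in a 7-point 1:5 titration (2.45 nM–38.3 uM final). Intracellular ATP was read by ATP-Lite luminescence.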

[16] = target: Galactokinase (Homo sapiens) (UniProt P51570); experiment: qHTS Validation Assay for Inhibitors of Human Galactokinase (GALK) (AID 493189)
Chain of Galactokinase (Homo sapiens) (P51570 whole entry, looked up): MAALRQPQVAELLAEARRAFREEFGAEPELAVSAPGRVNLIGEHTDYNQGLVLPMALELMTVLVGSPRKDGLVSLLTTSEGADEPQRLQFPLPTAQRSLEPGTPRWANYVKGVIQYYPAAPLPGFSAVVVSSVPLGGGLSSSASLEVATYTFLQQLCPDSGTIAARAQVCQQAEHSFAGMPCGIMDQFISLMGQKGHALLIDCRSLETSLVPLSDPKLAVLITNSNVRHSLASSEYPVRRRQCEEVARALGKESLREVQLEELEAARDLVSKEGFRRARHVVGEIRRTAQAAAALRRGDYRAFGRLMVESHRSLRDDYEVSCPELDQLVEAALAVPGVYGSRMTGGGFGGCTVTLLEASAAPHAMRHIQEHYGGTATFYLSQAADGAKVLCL
Procedure, shortened: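 GALK (5 nM) with 35 uM ATP and 100 uM galactose in HEPES pH 8.0 with MgCl2, NaCl, DTT and BSA. Reaction ran 1 h at room temperature. Residual ATP read by Kinase-Glo Plus luminescence.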

[17] = target: ATPase family AAA domain-containing protein 5 (Homo sapiens) (UniProt Q96QE3); experiment: Validation screen for small molecules that inhibit ELG1-dependent DNA repair in human embryonic kidney (HEK293T) cells expressing luciferase-tagged ELG1 (AID 493107); note: nearly all actives have a fitted effect of over 70% in size; note: potency is the fitted concentration of half-maximal effect
Procedure, shortened: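 Luminescence from ONE-Glo, developed 30 min at room temperature, served as read-out of ELG1-luciferase levels. Beforehand, reporter HEK293T cells received 5-fluorouridine plus test compound for 16 hr at 37 °C.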

[18] = target: Methanococcus maripaludis chaperonin (MmCpn) (UniProt Q6LX38); experiment: High-Throughput Screening for Modulators of Cytosolic Chaperonin Activity: MmCpn Primary Screen (AID 488978);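 note: 50 nM MmCpn enzyme hydrolysing 30 µM ATP at 37 °C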
Chain of Methanococcus maripaludis chaperonin (MmCpn) (Q6LX38 1-543): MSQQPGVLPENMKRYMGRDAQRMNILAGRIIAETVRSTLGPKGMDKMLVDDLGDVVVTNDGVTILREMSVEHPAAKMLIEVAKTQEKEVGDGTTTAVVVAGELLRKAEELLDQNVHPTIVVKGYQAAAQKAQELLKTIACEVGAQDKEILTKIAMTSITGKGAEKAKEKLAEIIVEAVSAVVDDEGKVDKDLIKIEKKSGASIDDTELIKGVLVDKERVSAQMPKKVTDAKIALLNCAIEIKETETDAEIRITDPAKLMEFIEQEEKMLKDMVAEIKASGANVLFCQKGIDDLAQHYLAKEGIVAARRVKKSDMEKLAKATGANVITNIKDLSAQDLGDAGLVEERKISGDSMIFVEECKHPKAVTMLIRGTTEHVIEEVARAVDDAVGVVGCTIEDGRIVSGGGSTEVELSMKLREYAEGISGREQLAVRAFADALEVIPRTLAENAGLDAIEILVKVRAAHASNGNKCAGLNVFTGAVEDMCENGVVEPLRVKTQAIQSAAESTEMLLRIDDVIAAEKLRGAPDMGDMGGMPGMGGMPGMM
Procedure, shortened: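 MmCpn at 50 nM final was preincubated 5 min at RT with compound. ATP was then added at 30 uM final for 10 min at 37 C. ADP formed was detected by Transcreener HTRF (665/590 nm).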

SMILES	Potency [1]	Potency [2]	Potency [3]	Potency [4]	Potency [5]	Potency [6]	outcome [7]	outcome [8]	Potency [9]	Potency [10]	Potency [11]	Potency [12]	activation [13]	Potency [14]	viability change [14] [%]	outcome [15]	Potency [16]	Potency [17]	outcome [18]
OCC1O[C@H](O)C(Cl)C(O)C1O (stereo not given in full)	inactive	inactive	inactive	inactive	inactive	inactive	inactive	inactive	inactive	inactive	inactive	inactive	0.688% (inactive)	inactive	4.21	inactive	inactive		
COc1cc(C(O)CO)ccc1OS(=O)(=O)O (stereo not given)	inactive	inactive	inactive	inactive	inactive	inactive	inactive	inactive	inactive	inactive	inactive	inactive	-2.69% (inactive)	inactive	-9.03	inactive	inactive	inactive	
O=C(O)c1cc([N+](=O)[O-])ccc1NCCCc1ccccc1	inactive	inactive	inactive	inactive	inactive	inactive	inactive	inactive	inactive		inactive	inactive	0% (inactive)			inactive	inactive	inactive	inactive
NO	inactive	inactive	inactive	inactive	inactive		inactive	inactive	inactive		inactive	inactive		inactive	4.95	inactive	inactive		inactive
c1cnc2c(c1)ccc1cccnc12	2.94 µM (active)	inactive	inactive	inactive	inactive	inactive	inactive	inactive		inactive	inactive					inactive	inactive	6.51 µM (active)	inactive
Ic1ccc(N2CCN(Cc3c[nH]c4ncccc34)CC2)cc1	inactive	inactive	inactive	inactive	inactive	44.7 µM (active)	inactive	inactive			inactive	inactive				inactive	inactive		
NCCCCC(=O)O	inactive	inactive	inactive	inactive	inactive	inactive	inactive	inactive	inactive	inactive	inactive	inactive	-0.25% (inactive)	inactive	11.5	inactive	inactive	inactive	inactive
N#C/C(=C\c1c[nH]c2ccccc12)C(=O)c1ccc(O)c(O)c1	inactive	inactive	inactive	4.23 µM (active)	3.98 µM (active) and 8.44 µM (active)	3.55 µM (active)	inactive	inactive		inactive	inactive	inactive	0.438% (inactive)	inactive	-8.11	inactive	inactive		inactive
C[N+](C)(CCCCCC[N+](C)(C)CCCN1C(=O)c2cccc3cccc(c23)C1=O)CCCN1C(=O)c2cccc3cccc(c23)C1=O	0.294 µM (active)	inactive	inactive	2.99 µM (active)	inactive	inactive	inactive	inactive	inactive		inactive	inactive		inactive	-2.29	inactive	inactive		inactive
O=C(O)CCCC[C@@H]1CCSS1	inactive	inactive	inactive	inactive	inactive	inactive	inactive	inactive	inactive	inactive	inactive	inactive	0.438% (inactive)	inactive	5.5	inactive	inactive		inactive
CC(C)(C=O)Cc1cc(C(C)(C)C)c(O)c(C(C)(C)C)c1	inactive	inactive	inactive	inactive	inactive	inactive	inactive	inactive	inactive			inactive	-9.5% (inactive)	inactive	5.81	inactive	inactive	inactive	inactive
COc1ccccc1CNCCCCCCNCCCCCCCCNCCCCCCNCc1ccccc1OC	2.94 µM (active)	inactive	inactive	inactive	50.1 µM (active)	inactive	inactive	inactive			inactive	inactive	0.938% (inactive)	inactive	-8.09	inactive	inactive	inactive	inactive
O=C(O)CNC(=O)C(CS)Cc1ccccc1 (stereo not given)	inactive	inactive	inactive	inactive		inactive	inactive	inactive	inactive	inactive	inactive	inactive		inactive	2.31	inactive	inactive	inactive	inactive
C=CC(N)CCC(=O)O (stereo not given)	inactive	inactive	inactive	inactive	inactive		inactive	inactive			inactive	inactive	-0.0625% (inactive)	inactive	4.81	inactive	inactive	inactive	inactive
CN(C)CCC(c1ccc(Cl)cc1)c1ccccn1 (stereo not given)	inactive	inactive	inactive	inactive	inactive	inactive	inactive	inactive	inactive		inactive	inactive		inactive	7.36	inactive	inactive	inactive	
